Bioassay records from PubChem.
MgrA DNA FP = S. aureus MgrA-DNA binding modulation; fluorescence polarization; inhibition, % (no concentration beside the values); actives 0.13% (n = 84,000); AID 602314; in the data active = inhibition above about 30%, passing the limit was not always enough;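 note: higher means less MgrA bound to DNA so lower polarization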
A number is an active result; 0 = inactive. The entries come from a sample that favours hits as a whole.

SMILES	MgrA DNA FP
CCOC(=O)C1CCN(/C=C2/C(=O)NC(=O)N(Cc3ccco3)C2=O)CC1	29
O=[N+]([O-])c1ccc(N2CCCCC2)c2nonc12	0
CN1CCc2c(C#N)c(Cl)nc(NCc3ccccc3)c2C1	0
CNC(=O)Oc1ccc(NC2=C(C(=O)OC)CSC2)cc1	0
O=C1NC(=S)N(c2ccccc2)C(=O)/C1=C/C=C/c1ccco1	80
COc1ccc(-n2c(C)cc(/C=C3/C(=O)NC(=O)N(Cc4ccco4)C3=O)c2C)cc1	0
Clc1ccc(CCC(Cn2ccnc2)Sc2c(Cl)cccc2Cl)cc1 (configuration not stated)	0
O=C1NC(=O)N(c2ccccc2)C(=O)/C1=C/c1ccco1	0
CN1CCc2c(C#N)c(N)n(N)c(=S)c2C1	161
COc1ccccc1CCNCc1ccccc1C(F)(F)F	0
CCN1CCN(C(=O)COc2cccc(Br)c2)CC1	0
O=c1c2ccccc2nc(CN2CCOCC2)n1-c1cccc(C(F)(F)F)c1	0
CN1CCc2[nH]c(=S)c(C#N)c(-c3ccccc3)c2C1	0
CN1C(=O)NC(=O)/C(=C/c2ccco2)C1=O	0
O=C1NC(=O)C(C(c2ccccc2)c2ccccc2)C(=O)N1	0
